Test results as given in the supplement of paper PMC6992640.
± gives the standard deviation of the averaged measurements.

What was measured:
Test in all cases: cell viability (% of vehicle); higher = less cytotoxic
Conditions in all cases: 10 µM; 72 h
[1] = tested on: HCI01 (cells of a triple-negative basal-like breast cancer xenograft)
[2] = tested on: HCI03 (cells of an ER-positive luminal breast cancer xenograft)
[3] = tested on: HCI09 (cells of a triple-negative luminal androgen receptor type breast cancer xenograft)
[4] = tested on: HCI11 (cells of an ER-positive luminal breast cancer xenograft)
[5] = tested on: HCI13 (cells of an ER-positive luminal breast cancer xenograft)
[6] = tested on: HCI16 (cells of a triple-negative basal-like breast cancer xenograft)
[7] = tested on: UCD52 (cells of a triple-negative basal-like breast cancer xenograft)
[8] = tested on: WHIM2 (cells of a triple-negative basal-like breast cancer xenograft)
[9] = tested on: WHIM30 (cells of a triple-negative basal-like breast cancer xenograft)
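Further: PDX cells carrying CMV promoter-driven luciferase, viability read as total photon flux per second by IVIS imaging following D-luciferin, vehicle control 0.1% DMSO.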

Structure (SMILES)	cell viability [1]	cell viability [2]	cell viability [3]	cell viability [4]	cell viability [5]	cell viability [6]	cell viability [7]	cell viability [8]	cell viability [9]
CC(=O)OC12COC1CC(O)C1(C)C(=O)C(O)C3=C(C)C(OC(=O)C(O)C(NC(=O)OC(C)(C)C)c4ccccc4)CC(O)(C(OC(=O)c4ccccc4)C21)C3(C)C.O.O.O (stereo not given) [Docetaxel Trihydrate]	106 ± 13	96.7	72.6 ± 5.4	86.1	101 ± 3.5	155	91.02 ± 0.77	72.3 ± 6.2	107 ± 5.4
Cc1ccc2c(Cl)cc(Cl)c(O)c2n1 [Chlorquinaldol]	102 ± 27	109	31.6 ± 15	52.7	105 ± 17	105	69.6 ± 16	94.2 ± 31	94 ± 5.7
CN(C)C(CCOc1cccc2ccccc12)c1ccccc1.Cl (stereo not given) [Dapoxetine HCl]	87.4 ± 15	79.4	96.9 ± 11	74.2	95.1 ± 13	70	47.9 ± 5.3	65.2 ± 12	98.4 ± 1.4
Cl.NC(N)=NC(=O)Cc1c(Cl)cccc1Cl [Guanfacine hydrochloride]	117 ± 15	97.6	82.1 ± 9.4	86.2	107 ± 6.5	94.4	93.2 ± 6	102 ± 9.9	132 ± 19
CNC(=O)[C@H](Cc1ccccc1)NC(=O)[C@H](CC(C)C)[C@H](CSc1cccs1)C(=O)NO [Batimastat (BB-94)]	94.3 ± 12	88.2	78.2 ± 20	95.3	127 ± 3.9	67	127 ± 16	72 ± 22	175 ± 0.83
O=C(CCCN1CC=C(n2c(=O)[nH]c3ccccc32)CC1)c1ccc(F)cc1 [Droperidol]	108 ± 23	106	84.4 ± 9.8	97.5	113 ± 20	107	93.1 ± 5.3	96.6 ± 20	100 ± 2.3
CC(=O)C1CCC2C3CC=C4CC(O)CCC4(C)C3CCC12C (stereo not given) [Pregnenolone]	141 ± 20	126	76 ± 7	84.5	175 ± 44	111	75.4 ± 2.4	99 ± 3.8	116 ± 19
CN(C)c1nc(N(C)C)nc(N(C)C)n1 [Altretamine]	94.8 ± 11	96.7	89.6 ± 2.6	96.8	77.9 ± 3.4	108	78 ± 4.9	115 ± 5.7	109.4 ± 0.74
Nc1nc(=O)n(C2CSC(CO)O2)cc1F (stereo not given) [Emtricitabine]	105 ± 9.3	153	104 ± 12	107	113 ± 11	94.6	79.81 ± 0.75	90 ± 8.8	98.1 ± 1.3
Cl.O=c1n(CCCN2CCN(c3cccc(Cl)c3)CC2)nc2ccccn12 [Trazodone HCl]	112 ± 11	123	95.5 ± 16	101	104 ± 9.6	148	89.05 ± 0.23	105 ± 23	192 ± 16
CCC(C)C(=O)OC1CC(O)C=C2C=CC(C)C(CCC(O)CC(O)CC(=O)[O-])C21.[Na+] (stereo not given) [Pravastatin sodium]	142 ± 13	184	126 ± 28	113	142.3 ± 0.11	152	100 ± 3.8	105 ± 20	156 ± 1.8
CNCC(O)c1ccc(O)c(O)c1.O=C(O)C(O)C(O)C(=O)O (stereo not given) [Epinephrine Bitartrate]	90.1 ± 26	96.3	89 ± 23	90.8	71.7 ± 3.3	96.7	100 ± 8.4	67.4 ± 26	110.2 ± 1.1
O=C(O)c1ccc2ccccc2c1O.OCc1cc(C(O)CNCCCCCCOCCCCc2ccccc2)ccc1O (stereo not given) [Salmeterol xinafoate]	86 ± 1.1	92.5	57.3 ± 8	75.2	88.6 ± 9.6	76.1	62.1 ± 0.9	66.7 ± 13	107 ± 20
Cc1ccc(S(=O)(=O)NC(=O)NN2CC3CCCC3C2)cc1 (stereo not given) [Gliclazide]	93.2 ± 72	143	90.8 ± 21	90.2	105 ± 4.1	122	95.6 ± 12	125 ± 8.1	125 ± 9.6
COCCCCC(=NOCCN)c1ccc(C(F)(F)F)cc1.O=C(O)C=CC(=O)O [Fluvoxamine maleate]	120 ± 4.3	111	90.71 ± 0.25	93	94.6 ± 7.2	67.7	84.9 ± 8.5	69.3 ± 19	107 ± 4.1
Cn1c(=O)c2c(ncn2CC2OCCO2)n(C)c1=O [Doxofylline]	110 ± 27	117	95.6 ± 12	100	82.8 ± 4.8	105	96.4 ± 3.6	102 ± 11	100 ± 9
COC(=O)C(c1ccccc1Cl)N1CCc2sccc2C1.O=S(=O)(O)O (stereo not given) [Clopidogrel]	102 ± 3	115	91 ± 13	119	103 ± 4.8	101	76.7 ± 16	80.012 ± 0.0022	136 ± 6.6
CNC(=O)C(NC(=O)C(CC(C)C)C(O)C(=O)NO)C(C)(C)C (stereo not given) [Marimastat]	138 ± 9.7	111	78.3 ± 3	118	72.6 ± 8.9	127	101 ± 16	105 ± 10	117 ± 13
O=P(O)(O)C(O)(Cn1ccnc1)P(=O)(O)O [Zoledronic Acid]	134 ± 17	135	88.4 ± 13	172	75.2 ± 8.7	94.7	60.6 ± 1.4	68.7 ± 15	107 ± 21
CCC1OC(=O)C(C)C(OC2CC(C)(OC)C(O)C(C)O2)C(C)C(OC2OC(C)CC(N(C)C)C2O)C(C)(O)CC(C)CN(C)C(C)C(O)C1(C)O.O.O (stereo not given) [Azithromycin Dihydrate]	110 ± 9	114	101 ± 10	112	144 ± 5	104	85.4 ± 1.5	102 ± 2.7	89 ± 1.7

Structure (SMILES)	cell viability [1]	cell viability [2]	cell viability [3]	cell viability [4]	cell viability [5]	cell viability [6]	cell viability [7]	cell viability [8]	cell viability [9]
Cc1c(NC(=O)c2cccnc2)c(=O)n(-c2ccccc2)n1C [Nifenazone]	115 ± 12	95.9	116 ± 42	114	103 ± 10	122	96.7 ± 4.5	93.9 ± 16	128 ± 6
Cl.O=S(=O)(c1cccc2cnccc12)N1CCCNCC1 [Fasudil (HA-1077) HCl]	81.6 ± 18	93.4	69.3 ± 9.2	76.2	79.6 ± 5.5	122	60.4 ± 9.9	87.3 ± 2.9	92.1 ± 12
CCN(CC)C(=S)SSC(=S)N(CC)CC [Disulfiram]	140 ± 49	75.8	71.6 ± 4.1	66.5	90 ± 5.2	92.3	82.3 ± 8.8	102 ± 8	115 ± 14
CCC1C(O)C2C3CCC(C(C)CCC(=O)O)C3(C)CCC2C2(C)CCC(O)CC12 (stereo not given) [Obeticholic Acid]	137 ± 53	149	77.56 ± 0.36	112	81.8 ± 14	145	98.9 ± 10	120 ± 1.9	151 ± 2.4
COC(=O)C1=C(C)NC(C)=C(C(=O)OC)C1c1ccccc1[N+](=O)[O-] [Nifedipine]	82.2 ± 18	130	66.9 ± 6.3	71.2	93.3 ± 14	111	92.25 ± 0.35	92.3 ± 17	110.7 ± 0.67
Cl.NC(N)=NC(N)=NCCc1ccccc1 [Phenformin HCl]	117 ± 7.8	114	53.2 ± 5.3	110	58.8 ± 5.4	94.6	78.7 ± 3.6	95.4 ± 15	90.3 ± 11
CCCC(NC(C)C(=O)N1C(C(=O)O)CC2CCCCC21)C(=O)OCC (stereo not given) [Perindopril]	110.1 ± 0.73	111	131 ± 35	111	134 ± 4.2	94.2	103 ± 2.7	102 ± 5.3	101 ± 2.5
NC(=O)Cc1cccc(C(=O)c2ccccc2)c1N [Nepafenac]	117 ± 21	101	94.6 ± 3.9	95.4	84.1 ± 5.7	94.2	104 ± 1.5	159 ± 69	136 ± 14
COc1ccc(C(=O)c2ccccc2)c(O)c1 [Oxybenzone]	120 ± 26	141	111 ± 15	109	103 ± 8.8	128	117 ± 11	125 ± 6.8	137 ± 22
CC(O)(P(=O)(O)O)P(=O)(O)O [Etidronate]	94.3 ± 15	96.6	94.9 ± 14	85.2	107.1 ± 0.89	92.3	75 ± 5.3	150 ± 2.7	111 ± 11
Nc1ncnc2c1ncn2C1OC(CO)C(O)C1O (stereo not given) [Adenosine]	99.7 ± 3.6	123	90.4 ± 15	96.9	66.2 ± 4.5	97.7	95.7 ± 3.5	121 ± 34	124 ± 16
Nc1nc(=O)c2ncn(COCCO)c2[nH]1 [Acyclovir]	103 ± 7.2	107	55.9 ± 49	113	154 ± 13	87.8	91.1 ± 11	96 ± 2.8	108 ± 19
COc1cc(OC)c(C=CS(=O)(=O)Cc2ccc(OC)c(NCC(=O)[O-])c2)c(OC)c1.[Na+]	126.6 ± 0.39	111	112 ± 11	99.6	40.1 ± 4.7	115	117 ± 20	73.9 ± 14	112 ± 16
Cn1c([N+](=O)[O-])cnc1COC(N)=O [Ronidazole]	95.3 ± 20	134	94.5 ± 2.1	88.1	102 ± 13	108	91.2 ± 2.2	90.4 ± 19	102 ± 2.5
CN(C)C(=O)c1cc2cnc(Nc3ccc(N4CCNCC4)cn3)nc2n1C1CCCC1	109 ± 4.3	135	114 ± 30	138	126 ± 13	91.7	148 ± 8.1	108 ± 13	130 ± 9.5
COCCCOc1ccnc(C[S+]([O-])c2nc3ccccc3[nH]2)c1C (stereo not given) [Rabeprazole]	156 ± 40	159	116 ± 3.5	123	152 ± 1.6	161	128 ± 27	131 ± 15	138 ± 8.2
CC1CC(OC(=O)C(O)c2ccccc2)CC(C)(C)C1 (stereo not given) [Cyclandelate]	110 ± 9.8	122	87.6 ± 4.9	89.1	73.5 ± 14	113	80.8 ± 14	93.3 ± 10	95.91 ± 0.5
CS(=O)(=O)c1ccc(C(O)C(CO)NC(=O)C(Cl)Cl)cc1 (stereo not given) [Thiamphenicol]	109 ± 26	104	85.8 ± 3.5	82.9	64.4 ± 4.1	103	84.7 ± 13	107 ± 29	122 ± 6.1
COc1cc(C(=O)NC2CCCNC2)cc(OC)c1OC (stereo not given) [Troxipide]	98.8 ± 1	110	107 ± 28	96.3	57.8 ± 3.5	106	96.8 ± 7.8	103 ± 15	137 ± 11
Cc1ccc(Nc2nccc(N(C)c3ccc4c(C)n(C)nc4c3)n2)cc1S(N)(=O)=O.Cl [Pazopanib Hydrochloride]	123 ± 20	101	77.01 ± 0.6	96.8	75.6 ± 13	134	94.9 ± 13	127 ± 32	76.7 ± 5.5
